# Shn3 inh set2: Schnurri-3 reporter inhibition in Clone20 osteoblasts; inhibition, % at 12.5 µM; Clone20 osteoblast Shn3 3'UTR firefly luciferase, 24 h; 360,000 compounds, 0.52% hits;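 active = mean inhibition of at least 75% with every replicate also reaching 75%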;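 also: 0% = median of neutral control wells and 100% = pilot-screen positive control compound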
# Peg3 prom inh-1: reduces Peg3 promoter-driven luciferase expression in HeLa; HeLa PEG-Prom luciferase reporter, luminescence, overnight; 360,000 compounds, 1.7% hits; AID 588405; inhibition, % at 20 µM;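 active = inhibition of at least 50% at 20 µM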
# TROY signal inh: TROY signaling inhibition; Q293 LMP1-TROYcd NF-kB luciferase reporter, 4 h; inhibition, % at 10 µM; 360,000 compounds, 0.98% hits;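 active = compounds whose plate-normalised and pattern-corrected inhibition of the luciferase reporter signal at the single screening dose is 50% or more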
# TWEAK-Fn14 inh: inhibitors of TWEAK-Fn14 interaction signaling. 360,000 compounds, 2% hits. inhibition, % at 10 µM. TWEAK-stimulated Fn14 reporter cells, luciferase luminescence, 8 h; in the data active = inhibition above about 50%
# EBV LMP1 NFkB: Epstein-Barr LMP1 NF-kappaB reporter inhibition. LMP1-induced NF-kappaB luciferase reporter cells, luminescence. inhibition, % at 12.5 µM. 350,000 compounds, 0.69% hits. AID 504558; in the data active = inhibition above about 41%;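 also: 0% = neutral control wells and 100% = reference inhibitor control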
# TRPM1 prom inh: inhibitors of MITF-driven TRPM1 promoter in melanoma cells; AID 488899; 330,000 compounds, 0.83% hits; SK-MEL-5 TRPM1 promoter luciferase, 24 h; inhibition, % at 12.5 µM;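 active = mean inhibition across replicates of 60% or more, whatever share of single replicates reaches that level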
# Peg3 prom inh-2: Peg3 promoter inhibition confirmation; shares compounds with Peg3 prom inh-1; HeLa PEG-Prom luciferase reporter, luminescence, overnight; inhibition, % at 20 µM; 1,300 compounds, 84% hits; AID 602417;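 active = at 20 µM dose, 40% or more inhibition averaged across four replicates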
# An asterisk follows results filed as active; / = no result shown. Most compounds without a hit are left out; they make up all but 4.1% or so of the library.
SMILES,Shn3 inh set2,Peg3 prom inh-1,TROY signal inh,TWEAK-Fn14 inh,EBV LMP1 NFkB,TRPM1 prom inh,Peg3 prom inh-2
CCn1c(C(=O)O)c(CC(=O)Nc2cccc(C(F)(F)F)c2)c2ccccc21,-12.2,-4.3,10.4,4.5,5.7,-14.6,/
CSc1nnc(NC(=O)c2ccc3c(c2)OCO3)s1,54.4,52.0*,71.1*,91.8*,67.8*,40.6,15.0
Cc1ccc2[nH]c3c(c2c1)CCCC3NC(=O)CCl (centres undefined),24.5,82.4*,6.9,71.0*,87.2*,54.8,88.8*
Cc1ccc(NC(=O)O/N=C/c2c(C)nn(C(C)(C)C)c2C)cc1Cl,/,104.3*,82.3*,102.6*,75.4*,83.0*,98.1*
COc1cccc(C(=O)O/N=C(\N)c2ccccn2)c1,39.4,86.7*,79.0*,101.2*,68.2*,84.4*,69.1*
O=C(NNC1=Nc2cccc3cccc1c23)c1ccc(Br)cc1,-1.8,44.1,-0.8,-53.8,17.7,19.2,/
CC(C)(C)c1ccc(NC(=O)Cn2cnc3cc([N+](=O)[O-])ccc3c2=O)cc1,7.8,17.9,1.8,-7.2,-2.1,-2.4,/
CN(Cc1ccccc1)C(=O)c1[nH]cnc1C(=O)N[C@@H](Cc1ccccc1)C(=O)OC(C)(C)C,3.5,4.8,-13.4,-3.3,-8.0,2.5,/
CCOCCCNC(=O)C1CCN(C(=O)N(C)C)CC1,9.2,-4.5,-16.9,48.7,0.8,-2.3,/
Cc1ccc(S(=O)(=O)N(C)C)cc1NC(=O)c1cncc(Br)c1,23.6,54.7*,11.5,31.1,12.5,36.3,69.2*
Cc1cccc(CNc2ncnc3ccc(-c4ccoc4)cc23)c1,-6.1,50.1*,54.8*,94.3*,74.8*,1.1,40.8*
COc1cc(C(=O)NCCc2c[nH]c3ccccc23)ccc1OCc1c(C)noc1C,-11.4,62.8*,21.2,14.2,2.5,-1.3,17.9
Cc1ccccc1Sc1ncnc2onc(C)c12,-11.6,5.7,19.0,32.2,-0.7,10.3,/
NS(=O)(=O)c1ccc(CCNC(=O)c2cc(-c3cccs3)nc3ccccc23)cc1,7.4,53.9*,5.7,18.6,-5.0,8.3,41.1*
CC(C)NC1CCC(Nc2ccnc3cc(Cl)ccc23)CC1 (centres undefined),75.0,11.7,-22.8,5.3,8.0,25.3,/
Cc1ccc(C2(CCNCc3ccc(N(C)C)cc3)CCOC(C(C)C)C2)cc1 (centres undefined),17.1,56.3*,6.9,5.6,-11.6,36.3,62.9*
O=C(CCNC(=O)c1ccc(Br)cc1)Nc1ccc(S(=O)(=O)N2CCOCC2)cc1,6.4,1.6,40.3,-13.0,-5.9,-0.2,/
CCCCCCN1C=C/C(=C\C=C(C#N)C#N)c2ccccc21,67.0,56.0*,8.2,-16.1,26.3,36.5,44.9*
CC(=O)c1c(O)cc(O)cc1CC(=O)O,-10.8,1.9,-6.3,9.2,-27.8,0.1,/
COc1cc(NS(C)(=O)=O)ccc1Nc1c2ccccc2nc2ccccc12,91.7*,101.9*,-86.5,-213.3,57.4*,78.5*,93.3*
COc1ccc(C(c2nnnn2C2CCCCC2)N2CCN(C/C=C/c3ccccc3)CC2)cc1 (centres undefined),12.3,4.1,20.8,8.3,/,/,/
Cc1cccc(C(=O)NCC(=O)N2CCN(S(=O)(=O)c3ccc4c(c3)OCCO4)CC2)c1,-17.5,-10.0,-11.1,-0.6,2.6,9.4,/
Cn1c(Cl)nc2ccccc21,-3.0,5.5,5.0,19.0,-6.8,7.5,/
COc1ccccc1NS(=O)(=O)c1cccc(C(=O)N/N=C/c2ccc3c(c2)OCCO3)c1,68.9,-42.2,-31.3,-6.2,5.5,-5.4,/

# Assay outcomes: PubChem BioAssay, several laboratories
